Records with an inconclusive call do not appear. Values without a mark were called inactive. Activity calls are given as the source filed them. The call rests on the fitted dose curve; in most records, active means well fitted inhibition curve with a large enough effect; inconclusive means small, poorly fitted or top-dose-only effect; inactive means flat fitted curve, though single readings scatter.
How the values were obtained:
Assay in all cases: Cytotoxic Profiling of Annotated Libraries Using Quantitative High-Throughput Screening (AID 1296008); further: nearly all actives have a fitted effect of over 60% in size
Conditions in all cases: Five cell lines viability, CellTiter-Glo ATP luminescence, 48-72 h; max response: stronger effect = lower value
CRL-7250 = normal cell line; tested on: CRL-7250
Method in brief: (§1)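 Cytotoxicity was measured as CellTiter-Glo ATP luminescence, read after 10 min at room temperature. Compound treatment of the cells lasted 48 or 72 hr at 37 degrees Celsius in a qHTS format.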

HEK293 = tested on: HEK293
Method in brief: as §1

HaCat = tested on: HaCat
Method in brief: as §1

KB-3-1 = tested on: KB-3-1
Method in brief: as §1

NIH3T3 = tested on: NIH3T3
Method in brief: as §1
On the % scale 0 is the no-effect control and ±100 the full control effect; potency means the concentration at half of the fitted maximal effect.

Question: How did the max response (CRL-7250) turn out when `C=C(C)[C@H]1CC[C@]2(C(=O)O)CC[C@]3(C)C(CCC4[C@@]5(C)CCC(=O)C(C)(C)C5CC[C@]43C)C12` (stereo not given in full) was run?
Answer: -18.5%

Question: What about the Potency (HEK293) of the same compound?
Answer: 7.09 µM (active)

Question: What about the outcome (HaCat) of the same compound?
Answer: inactive

Question: What about the max response (KB-3-1) of the same compound?
Answer: -14.2%

Question: And the max response (NIH3T3)?
Answer: -1.29%

Question: How did the max response (CRL-7250) turn out when `C[C@@H]1O[C@@H](O[C@H]2[C@H](OC(=O)[C@]34CCC(C)(C)C[C@H]3C3=CCC5[C@@]6(C)C[C@@H](O)[C@@H](O)[C@@](C)(CO)C6[C@H](O)C[C@@]5(C)[C@]3(C)CC4)OC[C@H](O)[C@@H]2O)[C@H](O)[C@H](O)[C@H]1O[C@@H]1OC[C@@H](O)[C@H](O[C@H]2O[C@H](C)[C@@H](O)[C@H](O)[C@@H]2O)[C@H]1O` (stereo not given in full) was run?
Answer: 1.4%

Question: What about the max response (HEK293) of the same compound?
Answer: -0.607%

Question: What about the outcome (HaCat) of the same compound?
Answer: inactive

Question: And the max response (KB-3-1)?
Answer: 8.34%

Question: And the outcome (NIH3T3)?
Answer: inactive

Question: What does the source list for `COc1cc(O)c2c(c1)C1(OC2=O)C(C)=CC(=O)C1O` (stereo not given)?
Answer: outcome (CRL-7250): inactive; max response (HEK293): -12.8%; outcome (HaCat): inactive; max response (KB-3-1): 7.65%; max response (NIH3T3): 4.25%

Question: What does the source list for `NC1=NC2(c3cc(NC(=O)c4ccc(F)cn4)ccc3F)COCC2CS1` (stereo not given)?
Answer: max response (CRL-7250): 3.35%; max response (HEK293): -14.7%; outcome (HaCat): inactive; max response (KB-3-1): -4.81%; max response (NIH3T3): -8.12%

Question: How did the max response (CRL-7250) turn out when `COc1ccc(-n2c(SCC#N)nc3sc4c(c3c2=O)CCCC4)cc1` was run?
Answer: 1.37%

Question: And the max response (HEK293)?
Answer: 3.85%

Question: What about the outcome (HaCat) of the same compound?
Answer: inactive

Question: And the max response (KB-3-1)?
Answer: 9.32%

Question: What about the max response (NIH3T3) of the same compound?
Answer: 4.07%

Question: With `OC[C@@]1(O)CO[C@@H](OC[C@H]2O[C@@H](OCc3ccccc3)[C@H](O)[C@@H](O)[C@@H]2O)[C@@H]1O` as the compound, how does the max response (CRL-7250) read?
Answer: 1.98%

Question: And the max response (HEK293)?
Answer: 2.46%

Question: And the outcome (HaCat)?
Answer: inactive

Question: And the outcome (KB-3-1)?
Answer: inactive

Question: What about the outcome (NIH3T3) of the same compound?
Answer: inactive

— PubChem BioAssay (NCATS)
